Data taken from ChEMBL document CHEMBL3988442, “University of Dundee, Small-Polar-MMV Screening Library” (2021).
For some assays here: Potency and affinity values are given separately.

Assays:
Design in all cases: scale not given: direction of the effect not stated beside the values
[1] = target: Protein translocase subunit SecA (Escherichia coli (strain K12)) (UniProt P10408); experiment: Assay to Identify E. coli SecA ATPase Inhibitors; type: functional; conditions: 30 µM
[2] = target: T1, Ubiquitin-activating enzyme e1, putative (Leishmania donovani (strain BPK282A1)) (UniProt E9BSI1); experiment: Leishmania donovani Ubiquitin Activating Enzyme (LdE1); type: functional; conditions: 30 µM
T1 sequence (whole entry): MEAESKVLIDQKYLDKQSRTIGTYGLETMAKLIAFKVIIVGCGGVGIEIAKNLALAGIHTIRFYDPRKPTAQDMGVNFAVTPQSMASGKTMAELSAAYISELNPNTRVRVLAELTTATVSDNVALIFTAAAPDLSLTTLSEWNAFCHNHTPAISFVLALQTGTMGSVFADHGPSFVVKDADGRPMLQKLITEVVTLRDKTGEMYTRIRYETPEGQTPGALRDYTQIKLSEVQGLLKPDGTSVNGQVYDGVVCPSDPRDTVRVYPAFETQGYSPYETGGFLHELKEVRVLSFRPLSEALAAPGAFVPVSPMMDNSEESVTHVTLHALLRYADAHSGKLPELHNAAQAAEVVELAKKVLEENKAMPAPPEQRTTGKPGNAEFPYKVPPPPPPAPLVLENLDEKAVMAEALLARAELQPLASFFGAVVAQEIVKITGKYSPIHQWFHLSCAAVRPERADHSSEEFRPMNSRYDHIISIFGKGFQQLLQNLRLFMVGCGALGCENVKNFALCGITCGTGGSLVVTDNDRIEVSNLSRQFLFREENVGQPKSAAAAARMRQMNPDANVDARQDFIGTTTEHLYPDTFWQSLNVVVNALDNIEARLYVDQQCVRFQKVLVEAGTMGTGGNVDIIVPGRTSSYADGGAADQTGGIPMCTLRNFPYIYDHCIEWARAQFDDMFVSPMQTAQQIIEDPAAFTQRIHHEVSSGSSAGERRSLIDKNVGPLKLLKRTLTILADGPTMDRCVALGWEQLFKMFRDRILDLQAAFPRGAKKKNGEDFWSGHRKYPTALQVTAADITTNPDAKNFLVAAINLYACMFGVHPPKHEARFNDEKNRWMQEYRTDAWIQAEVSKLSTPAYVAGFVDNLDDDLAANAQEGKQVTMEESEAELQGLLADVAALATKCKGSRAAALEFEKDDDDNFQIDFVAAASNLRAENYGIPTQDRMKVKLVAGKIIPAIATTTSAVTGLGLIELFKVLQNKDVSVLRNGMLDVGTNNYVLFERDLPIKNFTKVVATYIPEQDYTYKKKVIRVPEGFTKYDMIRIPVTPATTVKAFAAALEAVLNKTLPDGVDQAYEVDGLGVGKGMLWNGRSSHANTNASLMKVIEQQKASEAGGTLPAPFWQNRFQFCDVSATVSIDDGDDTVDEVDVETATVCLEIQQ

[3] = target: AMP-activated protein kinase, AMPK (Homo sapiens) (UniProt P54646+O43741+P54619+Q9UGJ0+Q9Y478+Q13131+Q9UGI9); experiment: AMP-dependent Kinase enzyme assay. An in vitro enzyme assay that detects ADP turnover that is directly proportional to AMPK activity. This uses naive AMPK that is activated during the assay with MK-8722; type: functional; conditions: 30 µM
[4] = target: Sialic acid-binding Ig-like lectin 9 (Homo sapiens) (UniProt Q9Y336); experiment: Hs-Siglec9 ALPHAscreen SOP 20170721; conditions: 10 µM
[5] = system: Trypanosoma cruzi; experiment: Trypanosoma cruzi phosphomannomutase and mannose-1-phosphate guanylyltransferase assay; type: functional; conditions: 10 µM
[6] = target: T2, Arginase-2, mitochondrial (Homo sapiens) (UniProt P78540); experiment: in vitro enzyme assay to detect the production of urea directly proportional to the activity of Arginase II; type: functional; conditions: 33.3 µM; further: in the data most compounds retested in dose-response had high values
T2 sequence (whole entry): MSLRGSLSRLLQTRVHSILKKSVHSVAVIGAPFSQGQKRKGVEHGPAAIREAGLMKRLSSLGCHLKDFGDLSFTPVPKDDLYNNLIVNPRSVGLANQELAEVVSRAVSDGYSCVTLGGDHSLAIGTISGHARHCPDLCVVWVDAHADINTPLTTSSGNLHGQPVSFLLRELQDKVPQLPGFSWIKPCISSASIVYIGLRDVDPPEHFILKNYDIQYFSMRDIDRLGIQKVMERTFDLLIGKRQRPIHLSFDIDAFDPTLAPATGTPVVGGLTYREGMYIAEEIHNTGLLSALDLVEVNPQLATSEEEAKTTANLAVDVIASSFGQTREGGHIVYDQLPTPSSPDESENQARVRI

[7] = target: T3, Proteasome subunit beta (Trypanosoma cruzi) (UniProt O96673); experiment: Trypanosoma cruzi proteasome chymotrypsin-like activity (TcProtChymo) assay.; further: in the data most compounds retested in dose-response had high values; type: functional; conditions: 9.37 µM
T3 sequence (whole entry): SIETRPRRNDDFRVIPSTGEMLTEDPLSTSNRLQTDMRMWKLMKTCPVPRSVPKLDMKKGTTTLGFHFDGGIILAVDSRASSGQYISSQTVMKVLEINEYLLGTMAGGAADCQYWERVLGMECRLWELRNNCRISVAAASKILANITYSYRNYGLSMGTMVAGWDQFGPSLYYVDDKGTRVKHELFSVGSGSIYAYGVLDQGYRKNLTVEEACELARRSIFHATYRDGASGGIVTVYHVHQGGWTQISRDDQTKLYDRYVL

[8] = species: Homo sapiens; experiment: To identify inhibition of the IFN signalling (Jak-Stat) pathway via expression of an eGFP reporter gene under the control of an IFN-stimulated response element (ISRE) containing MxA promoter.; type: functional; conditions: 30 µM
[9] = target: T4, Tyrosyl-tRNA synthetase, putative (Trypanosoma cruzi (strain CL Brener)) (UniProt Q4DSP6); experiment: Trypanosoma cruzi tyrosyl tRNA synthetase (TcYRS) _High Tyrosine SOP; type: functional; conditions: 30 µM; further: in the data most compounds retested in dose-response had high values
T4 sequence (whole entry): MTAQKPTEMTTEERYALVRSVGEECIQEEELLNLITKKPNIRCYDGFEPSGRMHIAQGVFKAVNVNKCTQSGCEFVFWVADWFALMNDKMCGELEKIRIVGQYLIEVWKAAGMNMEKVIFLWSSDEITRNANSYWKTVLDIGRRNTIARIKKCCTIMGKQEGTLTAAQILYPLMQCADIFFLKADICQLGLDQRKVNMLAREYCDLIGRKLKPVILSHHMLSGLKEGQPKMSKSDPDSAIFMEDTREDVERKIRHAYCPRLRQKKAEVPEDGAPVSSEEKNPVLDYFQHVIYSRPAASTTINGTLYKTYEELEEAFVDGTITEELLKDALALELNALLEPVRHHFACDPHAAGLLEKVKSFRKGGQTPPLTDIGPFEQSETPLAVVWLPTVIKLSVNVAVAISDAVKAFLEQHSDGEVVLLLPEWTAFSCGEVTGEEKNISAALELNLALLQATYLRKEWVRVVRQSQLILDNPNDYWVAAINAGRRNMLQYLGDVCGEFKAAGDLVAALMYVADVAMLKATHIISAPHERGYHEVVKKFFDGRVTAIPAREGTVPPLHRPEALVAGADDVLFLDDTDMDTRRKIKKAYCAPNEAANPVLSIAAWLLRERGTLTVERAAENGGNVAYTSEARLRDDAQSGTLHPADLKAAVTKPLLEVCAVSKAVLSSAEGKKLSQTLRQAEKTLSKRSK

[10] = target: T4, Tyrosyl-tRNA synthetase, putative (Trypanosoma cruzi (strain CL Brener)); experiment: Trypanosoma cruzi tyrosyl tRNA synthetase (TcYRS) SOP; type: functional; conditions: 30 µM
[11] = target: Chromo domain-containing protein 1 (Saccharomyces cerevisiae (strain ATCC 204508 / S288c) (Baker's yeast)) (UniProt P32657); experiment: ScCHD-1 Enzyme Inhibition Assay; type: functional; conditions: 30 µM; further: in the data most compounds retested in dose-response had high values
Chromo domain-containing protein 1 (Saccharomyces cerevisiae (strain ATCC 204508 / S288c) (Baker's yeast)), sequence (P32657 whole entry, the tested form may be a part): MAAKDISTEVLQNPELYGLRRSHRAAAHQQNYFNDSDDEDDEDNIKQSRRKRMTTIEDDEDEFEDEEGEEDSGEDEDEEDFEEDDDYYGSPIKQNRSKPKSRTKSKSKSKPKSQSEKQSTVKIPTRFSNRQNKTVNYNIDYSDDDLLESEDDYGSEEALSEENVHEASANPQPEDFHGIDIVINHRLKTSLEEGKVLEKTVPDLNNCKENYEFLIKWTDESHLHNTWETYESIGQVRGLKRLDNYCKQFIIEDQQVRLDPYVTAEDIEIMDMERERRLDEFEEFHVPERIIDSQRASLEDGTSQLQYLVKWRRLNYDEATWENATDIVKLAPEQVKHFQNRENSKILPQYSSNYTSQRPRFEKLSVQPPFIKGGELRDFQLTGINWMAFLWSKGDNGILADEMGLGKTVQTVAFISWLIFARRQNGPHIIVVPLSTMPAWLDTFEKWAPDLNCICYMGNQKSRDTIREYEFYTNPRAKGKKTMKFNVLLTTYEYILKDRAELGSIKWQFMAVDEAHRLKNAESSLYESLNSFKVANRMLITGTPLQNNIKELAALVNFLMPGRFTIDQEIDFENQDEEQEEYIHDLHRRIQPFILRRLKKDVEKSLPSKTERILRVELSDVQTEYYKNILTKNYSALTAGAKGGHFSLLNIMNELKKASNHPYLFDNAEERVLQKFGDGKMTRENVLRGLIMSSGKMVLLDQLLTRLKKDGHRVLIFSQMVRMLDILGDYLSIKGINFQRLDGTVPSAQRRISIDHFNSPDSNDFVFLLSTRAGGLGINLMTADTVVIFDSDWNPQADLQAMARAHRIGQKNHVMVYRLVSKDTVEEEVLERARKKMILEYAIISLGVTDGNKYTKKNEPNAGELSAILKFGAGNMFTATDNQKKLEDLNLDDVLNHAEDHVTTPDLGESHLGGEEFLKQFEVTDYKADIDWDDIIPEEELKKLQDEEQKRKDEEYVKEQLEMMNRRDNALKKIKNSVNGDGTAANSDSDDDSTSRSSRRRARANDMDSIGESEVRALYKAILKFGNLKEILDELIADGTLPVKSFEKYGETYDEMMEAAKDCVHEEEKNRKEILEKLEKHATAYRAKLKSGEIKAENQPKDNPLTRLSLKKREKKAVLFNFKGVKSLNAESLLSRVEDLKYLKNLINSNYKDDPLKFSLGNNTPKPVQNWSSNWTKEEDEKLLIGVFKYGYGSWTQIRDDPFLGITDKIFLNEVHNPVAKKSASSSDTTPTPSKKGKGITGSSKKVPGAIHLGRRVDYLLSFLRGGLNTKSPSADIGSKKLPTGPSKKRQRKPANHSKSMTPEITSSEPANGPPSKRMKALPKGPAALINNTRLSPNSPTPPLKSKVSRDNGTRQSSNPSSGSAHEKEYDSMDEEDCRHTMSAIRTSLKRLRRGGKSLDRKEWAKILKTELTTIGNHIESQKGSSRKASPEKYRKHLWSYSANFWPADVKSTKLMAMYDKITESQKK

Sialic acid-binding Ig-like lectin 9 (Homo sapiens), sequence (Q9Y336 whole entry): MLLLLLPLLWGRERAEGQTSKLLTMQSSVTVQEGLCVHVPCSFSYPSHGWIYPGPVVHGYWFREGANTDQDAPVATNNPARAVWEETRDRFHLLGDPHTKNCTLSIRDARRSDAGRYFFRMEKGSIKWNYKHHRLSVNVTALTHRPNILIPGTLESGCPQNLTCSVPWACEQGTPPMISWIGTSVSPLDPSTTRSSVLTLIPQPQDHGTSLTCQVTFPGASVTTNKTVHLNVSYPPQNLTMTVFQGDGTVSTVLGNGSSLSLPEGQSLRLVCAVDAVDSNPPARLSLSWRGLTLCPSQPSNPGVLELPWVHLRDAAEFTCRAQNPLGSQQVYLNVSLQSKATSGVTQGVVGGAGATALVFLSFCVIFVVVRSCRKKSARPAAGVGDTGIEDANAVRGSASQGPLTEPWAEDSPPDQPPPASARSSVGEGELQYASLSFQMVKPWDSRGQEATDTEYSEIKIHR
Protein translocase subunit SecA (Escherichia coli (strain K12)), sequence (P10408 whole entry): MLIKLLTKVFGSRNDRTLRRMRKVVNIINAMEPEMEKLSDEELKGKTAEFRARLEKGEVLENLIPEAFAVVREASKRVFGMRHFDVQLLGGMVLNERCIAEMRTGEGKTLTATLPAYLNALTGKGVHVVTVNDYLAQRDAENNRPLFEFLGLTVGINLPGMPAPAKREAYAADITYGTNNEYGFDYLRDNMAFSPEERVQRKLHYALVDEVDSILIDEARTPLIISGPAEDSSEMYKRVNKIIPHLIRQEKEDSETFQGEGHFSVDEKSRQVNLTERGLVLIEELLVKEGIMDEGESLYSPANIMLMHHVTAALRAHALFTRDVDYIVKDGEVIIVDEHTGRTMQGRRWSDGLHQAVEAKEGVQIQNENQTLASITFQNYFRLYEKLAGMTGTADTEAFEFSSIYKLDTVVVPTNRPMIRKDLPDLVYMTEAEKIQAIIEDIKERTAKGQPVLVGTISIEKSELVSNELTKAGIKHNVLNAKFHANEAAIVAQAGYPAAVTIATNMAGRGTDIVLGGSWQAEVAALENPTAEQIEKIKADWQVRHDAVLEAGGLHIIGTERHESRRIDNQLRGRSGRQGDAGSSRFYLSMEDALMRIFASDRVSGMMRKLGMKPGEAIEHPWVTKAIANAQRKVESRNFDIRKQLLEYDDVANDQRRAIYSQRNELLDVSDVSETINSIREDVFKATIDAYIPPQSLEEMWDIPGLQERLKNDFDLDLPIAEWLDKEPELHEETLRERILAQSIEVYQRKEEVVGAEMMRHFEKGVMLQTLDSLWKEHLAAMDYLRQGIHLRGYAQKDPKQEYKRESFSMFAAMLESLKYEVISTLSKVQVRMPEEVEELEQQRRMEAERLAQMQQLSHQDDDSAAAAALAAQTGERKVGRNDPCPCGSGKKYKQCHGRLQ

Structure (SMILES) | Percent Effect [1] [%] | Percent Effect [2] [%] | Percent Effect [3] [%] | Percent Effect [4] [%] | Percent Effect [5] [%] | Percent Effect [6] [%] | Percent Effect [7] [%] | Percent Effect [8] [%] | Percent Effect [9] [%] | Percent Effect [10] [%] | Percent Effect [11] [%]
Cc1ccc(CN(Cc2ccccn2)C2CC(C)(C)NC(C)(C)C2)s1 | -1.39 | -4.05 | 8.17 | 7.72 | -3.95 | -0.232 | 8.27 | 5.16 | 4.3 | 3.9 | -9.63
Cc1ccc2oc(CNC(C)c3nnc4n3CCCC4)cc2c1 (stereo unspecified) | -2.09 | -10.8 | -8.92 | -1.29 | 0.781 | -2.5 | 10.6 | 17.8 | 11.9 | 15.8 | 1.91
CC(C)C(=O)NCC(=O)N(C)C1CCCN(C2Cc3ccccc3C2)C1 (stereo unspecified) | 0.272 | 8.11 | -4.7 | 3.43 | -3.48 | 0.476 | 14.3 | 11.7 | -1.59 | -26.8 | -2.54
CO[C@H]1CO[C@@]2(CCCN(C(=O)C3=CCCCC3)C2)C1 | -5.62 | 13.3 | 1.22 | -1.82 | 1.35 | -47.5 | 8.03 | 0.996 | 3.12 | 2.5 | -8
CCOc1ccc(CC(CNC(=O)c2occc2C)C(N)=O)cc1 (stereo unspecified) | -5.57 | 10.4 | -18.6 | -5.56 | -3.23 | 1.47 | 3.64 | 9.64 | 7.62 | 11.8 | -12.3
CCn1cnnc1C1CCN(C(=O)c2cnc(C3CC3)s2)CC1 | -2.76 | 17.7 | -5.9 | 9.8 | 0.85 | -2.28 | 3.52 | -10.4 | 6.4 | 13.9 | -4.8
CCn1cnnc1CNC(=O)c1cc(Cl)ccc1O | -2.03 | 8.86 | 6.87 | -0.716 | -5.44 | -7.1 | 17 | 11.3 | 5.21 | -15.2 | -14
CN1CCN(Cc2cccnc2)C2(CCN(c3ncc(F)cn3)C2)C1=O (stereo unspecified) | -4.27 | 5.2 | 2.79 | 8.1 | -0.885 | -13.8 | 2.33 | -4.32 | 4.3 | 8.64 | -0.489
CCc1nnc2n1CCN(C(=O)c1ccc3[nH]cnc3c1)C2 | -7.1 | 12.5 | -11.5 | 41.5 | 6.9 | 3.97 | 10.2 | 0.294 | 3.16 | 15.4 | -13.2
CC(C)n1cc(CN2CCCN(C(=O)c3cc(Cl)c[nH]3)CC2)cn1 | -2.91 | 10.8 | -4.13 | 15.8 | 1.23 | -4.41 | 0.36 | 15.2 | 2.46 | 13.6 | -8.52
CCc1cc(NCc2ccccc2CN2CCCC2)n2ncnc2n1 | -5.91 | 0 | -0.284 | -9.79 | -4.38 | 5.92 | 17.4 | -22.7 | 3.19 | -2.6 | -5.77
Cc1nn(C)c(C)c1CC(=O)N1CCCC(n2cccn2)C1 (stereo unspecified) | -2.93 | -5.26 | -2.25 | -1.17 | 6.26 | -5.4 | 2.12 | -14.2 | 3.45 | 3.7 | 0.321
CCN(CC)C(=O)c1cc(C2CCCN2C)ccn1 (stereo unspecified) | -5.39 | 23 | -2.48 | -2.94 | 0.988 | -2.55 | 15.4 | -5.61 | 5.38 | 11.7 | -12.8
CCO[C@@H]1CO[C@@]2(CCCN(C(=O)COc3ccccc3OC)C2)C1 | 2.9 | 18.2 | 3.83 | -2.8 | 0.888 | 8.39 | 8.7 | 25.1 | 6.35 | 16.7 | -9.93
Cc1cccc(C(=O)N2C[C@@H]3CCN(c4cccnc4)C[C@@H]3C2)c1 | -6.42 | 2.67 | 9.98 | -2.65 | -1.38 | 0.233 | 1.67 | 16.4 | 1.06 | -3.85 | -3.21
Cn1cc(CN2CCCC3(CCN(c4nncs4)C3)C2)cn1 (stereo unspecified) | -9.67 | 2.7 | 2.26 | -4.09 | -2.83 | -1.24 | 1.97 | -4.18 | 1.07 | 6.17 | -0.679
